Tau fluor cs: Counterscreen qHTS for Inhibitors of Tau Fibril Formation, Fluorescence Polarization. tau K18 P301L Alexa594 fluorescence, heparin fibrillization. Potency, µM (series often up to 57.7 µM). 280,000 tested, 0.93% active. AID 1463, 2008; also: nearly all actives have a fitted effect of over 55% in size
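Human K18 P301L tau (15 uM unlabeled plus 0.24 uM Alexa 594-labeled, final) in 100 mM sodium acetate pH 7 was mixed with compound and 20 uM heparin and incubated 6 hr at 37 C.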
KinaseGlo FLuc: Counterscreen for Luciferase (Kinase-Glo TM) Inhibition; 200,000 tested, 0.28% active; Luciferin 4-monooxygenase (Photuris pensylvanica), Q27757; Potency, µM (top dose mostly 38.3 µM), most hits filed as inhibitors; Kinase-Glo luciferase, ATP luminescence, 8 min; AID 1379, 2008; also: nearly all actives have a fitted effect of over 60% in size
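Recombinant Kinase-Glo luciferase, 10 uM ATP (linear range), luciferin; imidazole pH 7.2 / KCl / MgCl2 / Tween / BSA buffer; 8 min RT; luminescence.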
NPSR antag: qHTS Assay for Antagonists of the Neuropeptide S Receptor: cAMP Signal Transduction | Q6W5P4 | CHO-NPSR cells, cAMP TR-FRET, antagonist mode | Potency, µM (top dose mostly 38.3 µM), hits mostly inhibitors | 220,000 tested, 1% active; also: nearly all actives have a fitted effect of over 50% in size
Target sequence (Q6W5P4 whole entry, looked up): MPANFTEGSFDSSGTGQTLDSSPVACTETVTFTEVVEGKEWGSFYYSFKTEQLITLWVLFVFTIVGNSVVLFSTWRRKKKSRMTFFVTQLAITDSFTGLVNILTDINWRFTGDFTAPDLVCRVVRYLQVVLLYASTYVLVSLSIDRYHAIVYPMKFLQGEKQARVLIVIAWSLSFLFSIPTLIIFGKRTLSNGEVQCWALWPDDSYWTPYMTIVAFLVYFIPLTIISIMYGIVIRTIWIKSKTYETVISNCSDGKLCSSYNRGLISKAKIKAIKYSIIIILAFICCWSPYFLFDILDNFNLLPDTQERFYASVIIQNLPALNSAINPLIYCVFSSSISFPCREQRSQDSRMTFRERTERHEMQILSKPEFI
Tau fibril ThT: qHTS for Inhibitors of Tau Fibril Formation, Thioflavin T Binding; Potency, µM (highest dose often 57.4 µM), actives largely listed as inhibitors; 270,000 tested, 2.1% active; recombinant tau K18 P301L (four-repeat tau fragment), heparin-induced fibrillization, ThT fluorescence; Microtubule-associated protein tau (Homo sapiens), P10636; also: nearly all actives have a fitted effect of over 55% in size
Target sequence (P10636 561-689 P618L limits assumed): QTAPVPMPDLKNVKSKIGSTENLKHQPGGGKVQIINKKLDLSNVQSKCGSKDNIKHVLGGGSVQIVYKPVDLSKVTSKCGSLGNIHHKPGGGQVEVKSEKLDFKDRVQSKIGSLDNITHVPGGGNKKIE
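Heparin-induced fibrillization of the P301L-mutant K18 repeat-domain fragment of human tau was followed by ThT binding in quantitative high-throughput format.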
Tau fibril FP: qHTS for Inhibitors of Tau Fibril Formation, Fluorescence Polarization; Microtubule-associated protein tau (Homo sapiens), P10636; K18 P301L tau heparin fibrillization, Alexa594 FP, 6 h; Potency, µM (doses to about 57.7 µM), usual class: inhibitors; 280,000 tested, 0.39% active; AID 1468, 2008; also: nearly all actives have a fitted effect of over 55% in size
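Steps: dispense K18 P301L tau (15 uM plus 0.24 uM Alexa 594 tracer, final) in pH 7 sodium acetate; add compound; add heparin (20 uM final); incubate 6 hr, 37 C; add ThT (30 uM final); after 1 hr ambient, read FP.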
Large screens that a line does not name were inactive; [ ] = dose if it differs, or a comment. Hits are enriched below; roughly 3.3% of the tested compounds scored in any of these assays. Calls follow the shape of the dose curve; as a rule, active = well fitted curve in the direction sought with a large enough effect; inconclusive = small, poorly fitted or top-dose-only effect, or another doubt; inactive = no such curve, though single readings can be large; an effect the other way counts as inactive or inconclusive.

CCOc1cc(/C=C\[N+](=O)[O-])ccc1OCC(=O)Nc1ccccc1C	NPSR antag 4µM
COc1ccc(-c2csc(C3=C(O)CN(C(C)C)C3=N)n2)cc1OC	Tau fibril ThT inconclusive
COc1ccc(CN=C(Nc2ccccc2)SC2CC(=O)NC2=O)cc1 (stereo unspecified)	Tau fibril ThT 10µM
COc1ccc2ccccc2c1/C=N/N1C(=O)CSC1=S	Tau fibril ThT 11µM
Clc1ccc2c(c1)c1ccccc1n2CN1CCOCC1	Tau fluor cs inconclusive
Cc1ccc2[nH]c3c(N4CCOCC4)ncnc3c2c1	none
CCc1nc2ccc(C(=O)NCc3ccccc3C)cc2nc1CC	none (no result: KinaseGlo FLuc, NPSR antag)
O=C(NCc1cccnc1)/C(=C\c1ccc(-c2ccc(Cl)c(Cl)c2)o1)S(=O)(=O)c1ccccc1	NPSR antag 13µM
COn1c2c(c3c4no[n+]([O-])c4ccc31)CCCC2	Tau fibril ThT inconclusive
CCOC(=O)c1ccc(NC(=O)Nc2cc3c(cc2N2CCCC2)n(C)c(=O)n3C)cc1	Tau fluor cs 14.1µM[quencher], Tau fibril ThT inconclusive (no result: KinaseGlo FLuc, NPSR antag)
Cc1cc(Br)cc2c1N(Cc1ccccc1OC(C)C)C(=O)C2=O	Tau fluor cs inconclusive, Tau fibril ThT 25µM, Tau fibril FP inconclusive (no result: KinaseGlo FLuc, NPSR antag)
COc1cc(/C=N/NC(=O)/C(=C\c2ccc3c(c2)OCO3)NC(=O)c2ccccc2)ccc1O	Tau fibril ThT inconclusive
CC(C)C(=O)Nc1cccc(NC(=S)NC(=O)c2ccc([N+](=O)[O-])cc2)c1	Tau fibril ThT inconclusive
O=[N+]([O-])c1ccc(-c2n(-c3ccccn3)c3ccccc3[n+]2-c2ccccn2)cc1	none (no result: KinaseGlo FLuc, Tau fibril ThT)
Cc1ccc(C)c(S(=O)(=O)Nc2cc(SCC(=O)O)c(O)c3ccccc23)c1	Tau fluor cs inconclusive, Tau fibril ThT 3.5µM, Tau fibril FP 7.9µM
Cc1ccc2oc(-c3cccc(NC(=S)NC(=O)/C=C/c4ccco4)c3)nc2c1	NPSR antag 2.5µM, Tau fibril ThT inconclusive
COc1ccc(-c2ccc(OC)c([C@H]3[C@H]4C=CC[C@@H](C)[C@@H]4C(=O)N3Cc3ccccc3)c2)cc1OC	NPSR antag inconclusive (no result: KinaseGlo FLuc)
COc1ccc(/C=C/C(=O)c2cc(Cl)ccc2O)c(OC)c1	Tau fibril ThT 15.8µM (no result: KinaseGlo FLuc)
CC(C)N1CCc2c(sc(NC(=S)NC(=O)c3ccccc3)c2C#N)C1	Tau fluor cs inconclusive, Tau fibril ThT inconclusive
Cc1cccc(NC(=O)Cn2cc(S(=O)(=O)N3CCCC3)c(S(=O)(=O)N3CCCC3)c2)c1C	none (no result: KinaseGlo FLuc, NPSR antag)
CN(C)c1ccc(/C=N/NC(=O)c2ccnn2C)cc1	KinaseGlo FLuc 1.8µM
COc1cc(/C=N/N2C(=O)CSC2=S)cc(Br)c1O	Tau fluor cs inconclusive, Tau fibril ThT 13µM, Tau fibril FP inconclusive
Cc1ccccc1NCC(=O)N=Nc1c(O)[nH]c2ccc([N+](=O)[O-])cc12	Tau fluor cs 17.8µM[quencher], Tau fibril ThT inconclusive (no result: KinaseGlo FLuc)
COc1ccccc1CN1CCC2(CC1)CCN(S(C)(=O)=O)CC2	none (no result: Tau fluor cs, NPSR antag, Tau fibril ThT, Tau fibril FP)
COc1cccc2c1C(=O)c1c(O)c3c(c(O)c1C2=O)C[C@](O)(C(C)=O)C[C@H]3O[C@@H]1C[C@H](N)[C@H](O)[C@H](C)O1	none (no result: Tau fluor cs, NPSR antag, Tau fibril ThT, Tau fibril FP)
O=C(N/N=C/C=C/c1ccc2c(c1)OCO2)c1ccc([N+](=O)[O-])cc1	Tau fibril ThT inconclusive
O=C(O)c1ccc(-c2nc(-c3ccc(Cl)c(Cl)c3)cs2)cc1	none
CCOC(=O)/C(C#N)=C/C=C1\C=Cc2ccccc2N1CC	Tau fibril ThT 1.6µM
O=C1N=C(N2CCN(c3ccccc3)CC2)S/C1=C\c1ccco1	Tau fibril ThT 14.1µM
NC(=O)CC(NC(=O)c1ccc(Br)cc1)c1ccc(NCCc2ccc(F)cc2)c([N+](=O)[O-])c1 (stereo unspecified)	Tau fibril ThT inconclusive (no result: KinaseGlo FLuc)
COc1ccc(/C=N/NC(=O)c2cccc([N+](=O)[O-])c2)cc1OS(=O)(=O)c1ccc(C)cc1	Tau fluor cs inconclusive
COc1cc(/C=N/Nc2nnc3c(n2)[nH]c2ccccc23)ccc1O	Tau fibril ThT 0.708µM
